Screens: PubChem, several laboratories
Rtt109 Vps75: inhibitors of C. albicans Rtt109/Vps75 HAT, primary screen, biochemical, ThioGlo CoA-SH fluorescence, plate reader | inhibition, % at 34.9 µM | hit rate 0.16% among 330,000 | purified Rtt109/Vps75, 4 h;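 active = inhibition of at least 50% in every replicate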
Rce1 inh: yeast Rce1p protease inhibitors, primary screen, biochemical, fluorescence, cell-free homogeneous. CAAX prenyl protease 2 (Saccharomyces cerevisiae (strain ATCC 204508 / S288c)), Q03530. yeast membranes, quenched prenylated peptide cleavage fluorescence. calls only. hit rate 0.27% among 290,000. AID 2563, 2010;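 active = fall in fluorescence gain of 50% or more versus controls, with final raw signal at or below 3038400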;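 also: plate controls were neutral control wells for no effect and wells lacking membranes for full effect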
GRK2 inh: compounds blocking aptamer binding on GRK2 – biochemical, human GRK2, bead flow cytometry, HTS, primary screen. AID 488847, 2010. hit rate 0.59% among 330,000. FAM-aptamer displacement from GRK2. inhibition of aptamer binding, % at 10 µM;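 active = inhibition of aptamer binding above 40%, roughly 3 SD of noise, on plates passing a quality check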;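 also: median bead fluorescence of bound FAM aptamer so fluorescent compounds give negative values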
ALR H2O2 inh: inhibitors of human ALR sulfhydryl oxidase, primary screen, biochemical, H2O2 detection, HRP-luminol luminescence, single point | purified ALR, DTT oxidation | inhibition, % (concentration not given with the values) | hit rate 3.8% among 290,000;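 active = mean replicate inhibition above about 79%, with every replicate also reaching it, limit read from the data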
Target sequence (P55789 whole entry, looked up): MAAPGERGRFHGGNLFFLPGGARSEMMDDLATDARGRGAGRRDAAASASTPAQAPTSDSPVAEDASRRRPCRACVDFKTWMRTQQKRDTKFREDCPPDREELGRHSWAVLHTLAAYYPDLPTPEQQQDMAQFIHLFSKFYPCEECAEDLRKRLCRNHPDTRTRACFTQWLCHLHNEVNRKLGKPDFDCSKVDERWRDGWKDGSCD
Efflux pump mplx: inhibitors of Candida efflux pumps in yeast, primary screen, S. cerevisiae, Nile Red, multiplex. S. cerevisiae Candida pump triplex. inhibition, % at 10 µM. hit rate 0.44% among 330,000. AID 485275, 2010;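 active = plate passing quality check with inhibition over a set limit, or well fluorescence over plate mean plus 4 SD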;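 also: Nile Red retained in pooled yeast measured as flow cytometry median fluorescence; 0% = buffer negative control and 100% = Enniatin B positive control; higher means more Nile Red kept so more efflux inhibition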
HDAC3 inh: HDAC3 deacetylase inhibitors, primary screen, biochemical, fluorescence, cell-free homogeneous | Histone deacetylase 3 (Homo sapiens), O15379 | inhibition, % at 8.3 µM | hit rate 0.15% among 320,000 | AID 2718, 2010 | recombinant HDAC3, fluorogenic peptide/trypsin coupled; in the data active = inhibition above about 26%, passing the limit was not always enough
Target sequence (O15379 whole entry, looked up): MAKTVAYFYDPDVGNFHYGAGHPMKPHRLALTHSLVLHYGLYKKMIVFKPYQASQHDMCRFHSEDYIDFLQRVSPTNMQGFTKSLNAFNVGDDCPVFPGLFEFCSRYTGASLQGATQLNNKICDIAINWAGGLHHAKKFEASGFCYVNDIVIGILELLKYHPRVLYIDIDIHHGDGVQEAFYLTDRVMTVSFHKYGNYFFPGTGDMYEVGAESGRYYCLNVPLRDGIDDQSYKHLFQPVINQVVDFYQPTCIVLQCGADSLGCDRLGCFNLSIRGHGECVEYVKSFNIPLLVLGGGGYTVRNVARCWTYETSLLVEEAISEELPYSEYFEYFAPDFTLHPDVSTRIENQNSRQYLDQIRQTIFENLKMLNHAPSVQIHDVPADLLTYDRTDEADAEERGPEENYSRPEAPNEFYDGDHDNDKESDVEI
Active calls of the source: *; i = inactive; . = no result given; + = active, no number. The list is not random: actives were taken first. Their share in the collection is about 4.5%.

SMILES	Rtt109 Vps75	Rce1 inh	GRK2 inh	ALR H2O2 inh	Efflux pump mplx	HDAC3 inh
COCCn1c(=NC(=O)CCS(=O)(=O)c2ccccc2)sc2cc(C(=O)OC)ccc21	-5.2	i	0.0	4.9	0.0	-2.3
Cc1ccc(-c2sc(C)nc2CC(=O)O)cc1	3.0	i	2.0	27.5	-0.1	2.7
C=CCn1c(C(C)NC(=O)c2ccc(C)cc2)n[nH]c1=S (stereo not drawn)	-6.2	i	3.0	95.4*	0.1	-6.1
Nc1n[nH]c(N)c1N=Nc1ccccc1	-1.9	i	0.0	95.4*	-0.2	16.8
Cc1c(O)c(CN2CCCC2)cc2c1oc(=O)c1ccccc12	5.6	i	0.0	85.1*	0.5	0.7
N#CC(C#N)=C1NC(N)=C(C#N)C(c2ccccc2)=C1C#N	-15.0	+	3.0	.	0.1	-9.8
Cn1c(CCNC(=O)c2ccccc2Cl)n[nH]c1=S	-1.4	i	0.0	96.0*	-0.1	1.6
CCc1csc(CCNC(=O)C2CCC(=O)N(CCc3cccc(F)c3)C2)n1 (stereo not drawn)	-15.8	i	0.0	-2.1	0.0	5.7
O=C(N/N=C/c1ccc(O)cc1)/C(=C/c1ccccc1)CCO	1.6	i	0.0	99.5*	0.3	6.7
CC(C)OCCCNC(=O)C1CCN(S(=O)(=O)c2ccc3nc4c(c(C(=O)O)c3c2)CCCCC4)CC1	4.3	i	3.0	-5.8	0.1	-8.4
Cc1cc(=O)[nH]c2sc(C(=O)N3c4ccccc4CC3C)c(N)c12 (stereo not drawn)	-3.2	.	0.0	97.9*	0.1	-0.8
O=C(/C=C/Nc1nccs1)C(F)(F)Cl	.	i	0.0	.	-0.1	54.0*
Cc1ccc2nc(-c3ccncc3)cc(-c3ccccc3)c2c1	-5.3	i	2.0	-3.1	0.1	3.2
CCC1C(=O)N=C(SCC(=O)Nc2ccccc2)NC1=O (stereo not drawn)	5.8	i	0.0	99.3*	0.1	4.4
Cc1ccc(CN2C(=O)S/C(=C\c3ccccc3OCC(=O)O)C2=O)cc1	13.0	i	0.0	97.0*	-0.1	1.5
COCCNC(=O)c1onc(CSc2ccccn2)c1C(=O)NCCOC	6.8	i	1.0	1.3	-0.3	5.2
CN(CC(=O)OCC(=O)NCC(F)(F)F)S(=O)(=O)c1ccc(Cl)cc1	1.9	i	4.0	-2.3	-0.2	-0.8
CN(C(=O)CSc1cc(C(=O)c2nccn2C)c2ccccc2n1)c1ccccc1	6.7	i	0.0	3.9	-0.2	10.0
CCOC(=O)C1=C(C)Nc2ccc(C)cc2S1	6.0	i	0.0	50.7	-0.1	11.1
O=C(/C=C/c1ccc(Cl)cc1)Nc1cc(S(=O)(=O)N2CCOCC2)ccc1N1CCOCC1	2.6	.	0.0	-1.0	0.8	2.4
COCCOC(=O)C1=C(C)NC2=C(C(=O)CCC2)C1c1ccc(N(C)C)cc1 (stereo not drawn)	3.6	i	0.0	99.7*	0.0	-5.0
N#Cc1ccc(/C=N/NC(=S)Nc2ccc(S(=O)(=O)N3CCOCC3)cc2)cc1	-3.1	i	0.0	1.0	-0.1	1.2
Nc1ccc2nc(NC(=O)C3CCCCC3)sc2c1	0.9	i	0.0	98.8*	0.1	0.0
O=C1c2ccccc2NC2(CCCCC2)N1c1ccc(O)cc1	-5.9	i	2.0	99.0*	-0.2	2.2
O=C(Oc1ccc(N2C(=O)CCC2=O)cc1)c1ccco1	-12.4	i	1.0	0.6	0.1	8.5
SMILES	Rtt109 Vps75	Rce1 inh	GRK2 inh	ALR H2O2 inh	Efflux pump mplx	HDAC3 inh
CCSc1nnc(NC(=O)c2cccc(S(=O)(=O)N(C)c3ccc(C)cc3)c2)s1	2.2	i	10.0	97.5*	0.1	4.0
CNC(=O)COc1coc(CN2CCN(C(=O)c3ccco3)CC2)cc1=O	1.5	i	2.0	-1.0	-0.1	.
Cc1cc(NC(=O)CN2C(=O)CCSc3ccccc32)no1	0.3	i	1.0	.	-0.1	0.5
COc1cccc(C(=O)NC(=S)Nc2ccc(Cl)cc2C(=O)O)c1	-5.5	i	0.0	97.4*	-0.2	-10.2
COc1ccc(S(=O)(=O)N2CCN(C(=O)c3ccco3)CC2)c(C)c1C	-4.8	i	1.0	-0.1	0.0	12.8
CCC(c1nnnn1Cc1ccc2c(c1)OCO2)N1CCN(c2ccc(F)cc2)CC1 (stereo not drawn)	-5.5	i	4.0	40.0	0.0	4.2
Cc1cccc(N(C(=O)c2snc(C(N)=O)c2N)C(C(=O)NCC2CCCO2)c2ccc3ncccc3c2)c1 (stereo not drawn)	0.1	.	3.0	-10.9	-0.3	-7.6
COc1ccc(NC(=O)CSCC(=O)NCCc2ccccn2)cc1	0.2	i	0.0	97.7*	0.2	0.5
COC(C/C=C\C(=O)[C@H](C)OCc1ccccc1)OC	4.7	+	.	83.2*	.	4.3
CC1CC2=C(C(=O)O1)C(C)Nc1ccccc1N2 (stereo not drawn)	-1.2	i	1.0	.	0.4	.
COc1ccc(-c2cc(=O)c3cc(OC)ccc3o2)cc1	-1.4	i	0.0	-1.4	0.1	-11.0
Cc1ccc(O)c(-c2cc(-c3ccccc3[N+](=O)[O-])[nH]n2)c1	3.6	i	0.0	65.5	0.0	-0.1
Cc1cc(=O)oc2cc(OCCc3ccccc3)ccc12	-2.1	i	3.0	-32.1	0.0	-1.5
CC1(C)CC(=O)C2=C(C1)Nc1ccccc1NC2c1ccccn1 (stereo not drawn)	-7.2	i	0.0	83.0*	-0.1	-2.5
CCOc1ccc(C(c2nnnn2C(C)(C)C)N2CCN(C(=O)c3ccco3)CC2)cc1 (stereo not drawn)	9.4	i	0.0	-6.2	-0.1	5.1
O=C1CSC(c2cccc([N+](=O)[O-])c2)N1c1ccccc1 (stereo not drawn)	0.0	i	0.0	98.1*	-0.1	2.3
C[n+]1c2n(c3ccccc31)N=C(c1ccccc1)CS2	-13.1	i	4.0	89.0*	-0.1	31.2*
COc1ccc(/C=C2\SC(=S)N(CC(=O)NC3C=CS(=O)(=O)C3)C2=O)cc1 (stereo not drawn)	8.0	i	0.0	-1.2	-0.1	-1.4
